Shown are actives, neighbours in structure and some others; about 3% of the full set was active somewhere.
IP6K1 inh: blocks human inositol hexakisphosphate kinase 1 | Q92551 | IP6K1 kinase, ADP-Glo luminescence, 2 h; hits give low values | activity change, % (series mostly up to about 58 µM) | 140,000 compounds, 0.81% hits | AID 1645851; in the data active = activity change below about -25%; also: % is scaled to controls: 0 for no effect and ±100 for the full control effect
Target sequence (Q92551 whole entry, looked up): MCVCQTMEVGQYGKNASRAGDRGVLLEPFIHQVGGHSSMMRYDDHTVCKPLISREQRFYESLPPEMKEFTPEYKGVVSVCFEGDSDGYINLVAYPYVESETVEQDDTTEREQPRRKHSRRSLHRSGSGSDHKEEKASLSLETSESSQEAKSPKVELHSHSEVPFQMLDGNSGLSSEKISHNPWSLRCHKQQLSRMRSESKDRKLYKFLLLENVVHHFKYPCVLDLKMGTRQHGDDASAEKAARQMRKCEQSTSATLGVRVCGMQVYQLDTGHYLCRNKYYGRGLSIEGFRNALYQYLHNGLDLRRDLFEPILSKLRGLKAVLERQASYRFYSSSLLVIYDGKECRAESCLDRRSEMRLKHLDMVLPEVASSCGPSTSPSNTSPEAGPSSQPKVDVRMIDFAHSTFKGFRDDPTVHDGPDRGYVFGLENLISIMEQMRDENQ
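ADP-Glo luminescence measures ADP made by human IP6K1 during a 2 h RT reaction with ATP/IP6 (mix at 1.3 mM/130 uM); top library doses 57.5 and 19.1 uM final.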
SNCA viab count: counter-screen for SNCA expression inhibitors: cell viability; HEK-293-SNCA-luc viability, GF-AFC fluorescence, 24 h; Potency, µM (series often up to 57.1 µM), without a hit: at the top dose activity change, negative = cytotoxicity, hits mostly cytotoxic; 150,000 compounds, 0.12% hits;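 also: potency is read from the fitted curve at half-maximal effect; 0% = DMSO-treated cells and -100% = medium-only wells without cells; nearly all actives have a fitted effect of over 30% in size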
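Cytotoxicity counterscreen: after 24 h compound treatment of genome-edited SNCA-luciferase HEK-293 cells, live-cell protease substrate GF-AFC read by fluorescence after 30 min; activity scaled between DMSO (0%) and medium-only (-100%), curves Hill-fitted.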
SNCA expr inh: SNCA gene expression inhibition. HEK-293 SNCA-luciferase knock-in, luminescence, 24 h. 140,000 compounds, 0.17% hits. AID 1671194. Potency, µM (titrated, usually from 57.2 µM), without a hit: top-dose activity change, negative = inhibition, hits mostly inhibitors;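 also: potency is read from the fitted curve at half-maximal effect; plate controls were DMSO cells for no effect and cell-free wells for full effect; nearly all actives have a fitted effect of over 45% in size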
KDM5B inhibitor: inhibitors of human KDM5B histone demethylase. Potency, µM (series often up to 57.7 µM), hits mostly inhibitors. KDM5B demethylase, FDH-coupled NADH fluorescence (FDH is formaldehyde dehydrogenase). 220,000 compounds, 2.6% hits; also: potency is read from the fitted curve at half-maximal effect; 0% is about no effect; nearly all actives have a fitted effect of over 70% in size
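qHTS format, multiple compound concentrations. Buffer 50 mM HEPES pH 7.5/0.01% Tween-20; 200 nM KDM5BΔAP final; 10 min compound preincubation; substrate-mix levels 12.5 µM peptide, 25 µM α-KG, 0.25 mM NAD⁺; 30 min RT; ΔRFU.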
The depositor's hits bear a star; [ ] = remark or other dose. Unless noted, calls follow the shape of the dose curve; as a rule, active = well fitted curve in the direction sought with a large enough effect; inconclusive = small, poorly fitted or top-dose-only effect, or another doubt; inactive = no such curve, though single readings can be large; an effect the other way counts as inactive or inconclusive.

Results for CNC(=O)C1CCCN1Cc1cccc(-c2ccc(C)c(Cl)c2)c1 (stereo unspecified) ?
IP6K1 inh: 16.3

How did Cc1cccc(-c2nc(CN3CCC(c4nc(-c5cccn5C)no4)C3)no2)c1 (stereo unspecified) do in these assays?
IP6K1 inh: 20.9; SNCA viab count: 1.9%; SNCA expr inh: 89.6%

How did Nc1n[nH]c(CNc2cc(-c3ccc(F)cc3)nc3ccnn23)n1 do in these assays?
IP6K1 inh: 28.2; SNCA viab count: -9.1%; SNCA expr inh: 1.1%; KDM5B inhibitor: 28.2µM*

Results for Cc1cc2cc(-c3c(C)noc3C)nc(-c3ccsc3)c2o1 ?
IP6K1 inh: -4.0; SNCA viab count: 0.6%[87.6 µM]; SNCA expr inh: 3.7%[87.6 µM]; KDM5B inhibitor: inconclusive

Results for Cc1nn(-c2ccccc2)c2c1C(C1CC1)N(C1CN(C(=O)c3ccc(F)cc3)C1)C2=O (stereo unspecified) ?
IP6K1 inh: 13.4

What do the screens show for `CN(C)C[C@@H]1CN(c2ccccn2)C[C@H]1NC(=O)Cc1ccsc1`?
IP6K1 inh: 1.0; SNCA viab count: -4.6%; SNCA expr inh: 26.7%; KDM5B inhibitor: 28.2µM*

Results for Cc1cc(C)n2ncc(C(=O)NCc3cc4n(n3)CCN(C(=O)N(C)C)C4)c2n1 ?
IP6K1 inh: -2.4; SNCA viab count: 1.1%; SNCA expr inh: 25.3%; KDM5B inhibitor: 31.6µM*

What do the screens show for `O=S(=O)(c1ccc(-c2cnc(C3CC3)o2)cc1)N1CCN(c2ccc(F)cc2)CC1`?
IP6K1 inh: 7.7; SNCA viab count: -5.9%; SNCA expr inh: -17.4%; KDM5B inhibitor: inactive

How did O=C(c1ccccc1)N1CCC2(CC1)C(=O)Nc1ccccc12 do in these assays?
IP6K1 inh: -12.6; SNCA viab count: 4.2%; SNCA expr inh: -19.1%; KDM5B inhibitor: inactive

Results for CN1CCC2(C1)CN(CC1CC1)c1ccc(C(=O)NCCOc3ccccc3)cc12 (stereo unspecified) ?
IP6K1 inh: 2.6; SNCA viab count: -25.9%[87.6 µM]; SNCA expr inh: -15.7%[87.6 µM]; KDM5B inhibitor: inconclusive

Results for Cc1nc(CN2CC3(CCN(C)C3)c3cc(C(=O)NCC4CC4)ccc32)cs1 (stereo unspecified) ?
IP6K1 inh: 9.7; SNCA viab count: 6.8%[87.6 µM]; SNCA expr inh: 20.9%[87.6 µM]; KDM5B inhibitor: 28.2µM*

Results for Cn1nc(C2CCCN2)c2c(C(=O)NC3CC3)cc(C3CC3)nc21 (stereo unspecified) ?
IP6K1 inh: 9.9; SNCA viab count: -0.2%; SNCA expr inh: 2.0%; KDM5B inhibitor: inconclusive

How did COc1ccccc1-c1nc(C(=O)NC(C)C)n2ccncc12 do in these assays?
IP6K1 inh: 8.3; SNCA viab count: -1.2%[87.6 µM]; SNCA expr inh: -12.3%[87.6 µM]; KDM5B inhibitor: 39.8µM*

How did OCC1CN(c2ncccn2)CC12CCN(Cc1ccncc1)CC2 (stereo unspecified) do in these assays?
IP6K1 inh: 18.4; SNCA viab count: 6.0%; SNCA expr inh: 1.2%; KDM5B inhibitor: 22.4µM*

Results for CN(C)c1cccc(-c2cnc(Nc3ccncc3)c3c2CCO3)c1 ?
IP6K1 inh: -15.2; SNCA viab count: inconclusive; SNCA expr inh: 8.2%[87.6 µM]; KDM5B inhibitor: 28.2µM*

What do the screens show for `O=C(NCC(F)F)C1CCN(c2nccc(Nc3ccccc3Cl)n2)CC1`?
IP6K1 inh: 7.4; SNCA viab count: -19.7%[12.5 µM]; SNCA expr inh: 2.4%

What do the screens show for `COc1ccc(CN2CCNc3cc(-c4ccccc4)ncc3C2)cc1O`?
IP6K1 inh: -5.9; SNCA viab count: -28.7%[87.6 µM]; SNCA expr inh: 58.2%[87.6 µM]; KDM5B inhibitor: inactive

Results for O=C1Nc2ccccc2CN(Cc2ccccc2)C12CCNC2 (stereo unspecified) ?
IP6K1 inh: -15.5; SNCA viab count: -3.5%[87.6 µM]; SNCA expr inh: 19.0%[87.6 µM]; KDM5B inhibitor: inconclusive

Results for COc1ccc(NC(=O)N2CCc3c(C(=O)NC(C)C)cccc32)cc1 ?
IP6K1 inh: -3.7; SNCA viab count: -10.7%; SNCA expr inh: 3.55µM*; KDM5B inhibitor: inactive

How did CC(=O)N1C[C@@H]2CCCN3CCC[C@@H]([C@H]23)[C@H]1CCCC(=O)N1CCN(C)CC1 do in these assays?
IP6K1 inh: -11.3; SNCA viab count: -16.3%; SNCA expr inh: -7.1%; KDM5B inhibitor: 25.1µM*

What do the screens show for `COc1ccc(-c2ccc3ncc(Nc4cc(F)ccc4OC)n3n2)cn1`?
IP6K1 inh: -15.2; SNCA viab count: 3.8%[87.6 µM]; SNCA expr inh: -24.6%[87.6 µM]; KDM5B inhibitor: inactive

Screening results from PubChem BioAssay.
